Screens deposited in PubChem BioAssay by National Center for Advancing Translational Sciences (NCATS).
Compounds with a hit are over-represented: about 9.4% of the library has one in this group of screens.
ELG1 genotoxic: genotoxicity induction in ELG1-luciferase HEK293T cells; HEK293T ELG1-luciferase reporter, luminescence, 16 h; Potency, µM (highest dose often 46 µM), most hits filed as activators; 1.3% of 330,000 active; AID 504466; note: nearly all actives have a fitted effect of over 60% in size
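Genotoxicity was scored as increased ELG1-luciferase reporter signal, measured by ONE-Glo luminescence (30 min, room temperature). Compound or vehicle exposure of the HEK293T reporter cells lasted 16 hr at 37°C.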
NPC1 promoter act: activators of NPC1 promoter; 2.4% of 320,000 active; Potency, µM (doses to about 9.22 µM), usual class: activators; Huh7 NPC1 promoter luciferase reporter, 24 h; note: nearly all actives have a fitted effect of over 60% in size
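Luciferase expression driven by the NPC1 promoter was measured in stably transfected Huh7 cells after a 24 h compound incubation, using a luciferase reagent and a luminescence read.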
SMN2 splice up: enhancers of SMN2 splice variant expression; 2.8% of 210,000 active; Potency, µM (highest dose often 46.1 µM), actives largely listed as activators; HEK293 SMN2-luciferase splicing reporter, luminescence, 30-36 h; note: nearly all actives have a fitted effect of over 55% in size
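HEK293 cells carry an SMN2 […]–luciferase reporter in which exon 7 inclusion puts luciferase in frame. Cells were plated 10-12 h before compound addition, then incubated 30-36 h at 37C. ONE-Glo luminescence was read; sodium butyrate at 4.5 mM final served as control.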
FLuc modulator: counter-screen for miR-21 project: firefly luciferase inhibitors or activators; 6.9% of 360,000 active; purified FLuc, Km substrates, luminescence inhibition; AID 588342; Potency, µM (titrated, usually from 57.5 µM), hits mostly inhibitors; note: nearly all actives have a fitted effect of over 55% in size
Target sequence (P08659 whole entry, looked up): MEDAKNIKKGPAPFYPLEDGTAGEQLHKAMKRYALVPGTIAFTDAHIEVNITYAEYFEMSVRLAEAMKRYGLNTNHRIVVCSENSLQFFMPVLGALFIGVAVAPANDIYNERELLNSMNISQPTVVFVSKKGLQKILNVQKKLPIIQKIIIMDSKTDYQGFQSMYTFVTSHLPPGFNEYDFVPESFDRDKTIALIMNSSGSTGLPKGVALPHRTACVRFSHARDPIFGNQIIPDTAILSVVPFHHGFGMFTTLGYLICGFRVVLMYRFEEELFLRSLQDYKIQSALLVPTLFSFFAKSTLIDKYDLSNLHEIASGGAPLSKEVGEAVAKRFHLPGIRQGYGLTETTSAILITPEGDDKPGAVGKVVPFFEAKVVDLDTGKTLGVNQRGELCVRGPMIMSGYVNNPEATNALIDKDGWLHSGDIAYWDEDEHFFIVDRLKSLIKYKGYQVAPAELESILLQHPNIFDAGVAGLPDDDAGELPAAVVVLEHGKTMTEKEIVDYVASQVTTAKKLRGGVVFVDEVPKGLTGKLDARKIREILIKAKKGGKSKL
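Purified P. pyralis luciferase, 10 nM final, with Km-level 10 uM D-luciferin and 10 uM ATP in 50 mM Tris acetate pH 7.5, 10 mM Mg acetate, 0.01% Tween-20, 0.05% BSA; 6-point qHTS titration about 60 µM downward; luminescence read.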
ELG1 DNA repair: blocks ELG1-dependent DNA repair in HEK293T cells | HEK293T ELG1-luciferase reporter, luminescence, 16 h; DNA damage induced by 5-fluorouridine | Potency, µM (top dose mostly 46.1 µM), most hits filed as inhibitors | 2.3% of 330,000 active; note: nearly all actives have a fitted effect of over 55% in size
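Overnight (16 hr) co-exposure of 2,000 cells/well to 5-fluorouridine and compound at 37 °C preceded detection. Luciferase was quantified via ONE-Glo luminescence; loss of signal denotes inhibition.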
Rab9 promoter act: Rab9 promoter activation | Huh7 Rab9 promoter-luciferase reporter, luminescence, 24 h | Potency, µM (highest dose often 9.22 µM), usual class: activators | 2.8% of 320,000 active; note: nearly all actives have a fitted effect of over 60% in size
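Luminescence read-out: Huh7 cells stably expressing Rab9-luciferase, treated 24 h with compound at 37 °C, then lysed with luciferase reagent for 10 min at ambient before reading.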
Hits are given with their value; 0 = inactive; ? = inconclusive; - = not tested or not shown; [ ] = another dose, or the depositor's remark. Calls come from the whole dose curve; as a rule, active = well fitted curve in the direction sought with a large enough effect; inconclusive = small, poorly fitted or top-dose-only effect, or another doubt; inactive = no such curve, though single readings can be large; an effect the other way counts as inactive or inconclusive.

SMILES	ELG1 genotoxic	NPC1 promoter act	SMN2 splice up	FLuc modulator	ELG1 DNA repair	Rab9 promoter act
C/C(=N\NC(=O)c1ccc(Cl)c(Cl)c1)c1ccc(Br)s1	0	0	0	0	0	0
COc1ccc(NC(=O)N2CCc3nc(-c4ccccc4)c4c(c3C2)CO[C@@H](C)C4)cc1	-	-	0[9.22 µM]	-	-	-
O=C1C(C2=NC(C(=O)O)C3C(=O)N(c4ccccc4)C(=O)C23)=C(O)c2ccccc21 (centres undefined)	0	0	0	12µM	?	0
CCOc1cc(C(=O)N2CC(=O)Nc3ccc(C)cc3C2c2ccccc2)cc(OCC)c1OCC (centres undefined)	-	-	0	0	-	-
CC(O)c1cccc(N=Cc2ccc3ccccc3c2O)c1 (centres undefined)	0	0	-	26.9µM	0	0
O=C(NCc1ccc(Cl)cc1)C(=O)NCC(c1ccc2c(c1)OCO2)N1CCOCC1 (centres undefined)	-	-	-	0	-	-
CC(=O)c1c(C)[nH]c(C(=O)OCC(=O)Nc2cccc(S(=O)(=O)N(C)C)c2)c1C	0	0	0	0	13µM	0
CCOc1ccc(/C=C/c2nc3ccccc3n2S(=O)(=O)c2ccc(Br)cc2)cc1	-	-	2.8µM	0.85µM	-	-
Cn1cccc1-c1cc2n(n1)CCC(=O)N2CC(=O)Nc1ccc(F)cc1Cl	-	-	-	0	-	-
Cc1nn(C)c(C)c1C(C)NC(=O)c1cc(COc2ccc(F)c(F)c2)on1 (centres undefined)	0	?	-	21.3µM	?	?
COc1cc(/C=C/C(=O)OCC(=O)Nc2cc(S(=O)(=O)N(C)C)ccc2Cl)ccc1O	0	0	-	?	0	0
COc1cccc(C(=O)Nc2ccc(-c3nc4ccc(C)cc4s3)cc2)c1OC	-	-	-	0	-	-
Cc1nonc1C(=O)N/N=C/c1ccc(O)c(O)c1	0	0	0	?	0	0
O=C(O)c1ccc(Nc2nc(-c3cccnc3)cs2)cc1O	0	0	-	12µM	0	0
C[C@@H]1C[C@H](Nc2ccccc2)c2ccccc2N1C(=O)c1cccnc1	0	0	0	0	?	0
C#CC(=O)N(c1cc(OC)ccc1OC)C(C(=O)NC1CCCC1)c1cccs1 (centres undefined)	0	0	0	0	23.1µM	0
CCc1cccc(NC(=O)Nc2csc3c2CCCC3)c1	-	-	0	?	-	-
COc1cc(C(=O)Nc2cc(C)c(O)c(-c3nc4ccccc4s3)c2)cc(OC)c1OC	-	-	0	0	-	-
CCc1ccc(NC(=O)C(=O)NCCc2sc(-c3ccc(C)cc3)nc2C)cc1	-	-	-	0	-	-
O=C(CC(Nc1ccc(F)cc1)C(=O)OCC(=O)c1cccs1)c1ccccc1 (centres undefined)	?	?	?	?	?	4.5µM
O=C(C#Cc1ccccc1)Nc1cccc(F)c1	0	0	-	4.3µM	?	0
Cn1c(NC(=S)Nc2ccccc2)nc2ccccc21	?	?	8.91µM	6.75µM	?	?
CN(C(=O)c1cnc(N2CCOCC2)c2ccccc12)c1ccccc1F	-	-	-	0	-	-
CCC(C)C(=O)Nc1nc(C)c(-c2csc(Nc3ccc(Cl)cc3)n2)s1 (centres undefined)	0	0	0	0	8.2µM	0
CCCc1cc(C(=O)NCc2ccc(OC)cc2)no1	0	0	0	?	?	0
SMILES	ELG1 genotoxic	NPC1 promoter act	SMN2 splice up	FLuc modulator	ELG1 DNA repair	Rab9 promoter act
O=c1[nH]c(C2CCN(S(=O)(=O)c3ccc(F)cc3)CC2)nc2c1nnn2Cc1ccc2c(c1)OCCO2	0	0	-	0	26µM	0
NNC(=O)c1[nH]c2ccc(Cl)cc2c1-c1ccccc1	0	0	-	0	16.4µM	0
COc1ccc2nc(NC(=O)CN(c3ccc(C)cc3)S(=O)(=O)c3c(C)nn(C)c3C)sc2c1	0	0	0	?	23µM	0
COc1ccc(Br)c(/C=N/NC(=O)COc2ccc(-c3ccccc3)cc2)c1	-	-	0	?	-	-
COC(=O)Cc1ccc(NC(=O)c2ccc(NC(=O)c3ccco3)cc2)cc1	0	0	0	0	0	0
CCc1cccc(NC(=O)Cn2c(=O)n(CC(=O)NCCc3ccccc3)c(=O)c3ccccc32)c1	-	-	0	0	-	-
Cc1ccc(C)c(CN2C(=O)c3ccccc3S(=O)c3ccc(C(=O)N4CCCCC4)cc32)c1 (centres undefined)	-	-	0	0	-	-
COc1cc(NC(=O)C2Cc3ccccc3N2C(=O)c2ccccc2)cc(OC)c1 (centres undefined)	-	-	-	0	-	-
Cc1ccc2nc(NC(=O)CSCC(=O)Nc3cc(C)on3)sc2c1	?	?	-	?	?	2.5µM
O=c1sc2ccccc2n1CCOc1ccccc1	20.6µM	?	?	13.5µM	?	?
O=C(NCCOc1ccccc1F)c1ccc2c(=O)n3c(nc2c1)CCC3	?	2.8µM	-	6µM	?	2.2µM
O=C(CSc1ccccc1C(=O)NCc1ccccc1)NC1CCCCCCC1	0	0	0	23.9µM	0	0
O=C(NCCc1ccc(F)cc1)c1ccc2c(=O)n3c(nc2c1)CCC3	0	0	-	?	?	3.5µM
Cc1ccc(C)c(NC(=O)c2cc(-c3cc(C)c(C)cc3O)n[nH]2)c1	?	?	-	?	?	3.5µM
CC(=O)Nc1cccc(C)c1	0	0	0	0	0	0
CCOC(=O)C1CCN(C(=O)Cn2nc(CC)n3c(cc4occc43)c2=O)CC1	-	-	0	0	-	-
CCC1CCc2c(sc(NC(=O)c3ccoc3C)c2C(N)=O)C1 (centres undefined)	?	0	?	6.75µM	?	0
CCOc1ccc(CCNC(=O)c2cc3sc(CC)cc3n2C)cc1OCC	-	-	0	0	-	-
O=C(c1cc([N+](=O)[O-])cc([N+](=O)[O-])c1)N(Cc1nnc(-c2ccccc2Cl)o1)C1CC1	0	0	0	0	?	0
COc1cccc(C(=O)NCC(c2ccc(N(C)C)cc2)N2CCOCC2)c1OC (centres undefined)	-	-	-	0	-	-
Cc1cccc(N2CCN(C(=O)C3CCN(c4ncnc5c4nc4n5CCCCC4)CC3)CC2C)c1 (centres undefined)	0	0	-	0	4.11µM	0
Cc1cc(-c2ccccc2)nc(N/N=C/c2ccc(O)cc2O)n1	0	0	-	?	?	0
CCOc1ccc(NC(=O)Cn2c3ncccc3c(=O)n2-c2ccc(CC)cc2)cc1	-	-	-	0	-	-
Cc1cccc(-c2cc3nc(C)cc(NCCCn4ccnc4)n3n2)c1	?	0	0	15.1µM	0	0
COc1ccc(C)cc1NC(=O)c1cc(S(=O)(=O)N2CCCCC2)c[nH]1	-	-	-	0	-	-
SMILES	ELG1 genotoxic	NPC1 promoter act	SMN2 splice up	FLuc modulator	ELG1 DNA repair	Rab9 promoter act
O=C(Nc1cccnc1)c1cc2cc(Br)ccc2o1	5.17µM	2.51µM	-	1.2µM	?	?
Cc1cccc(CNc2cc(-c3cccnc3)ncn2)c1	-	-	0	-	-	-
Cc1cn2c(=O)c(S(=O)(=O)NCCc3ccccc3)c(C)nc2s1	-	-	-	0	-	-
CCN(CC)S(=O)(=O)c1cc(C(=O)NC2=NCCS2)ccc1Cl	0	0	0	?	0	0
Cc1cc(C(=O)N/N=C/c2cccc([N+](=O)[O-])c2O)n[nH]1	0	0	0	15.1µM	0	0
O=c1c2c3c(sc2nc2n1CCCCC2)C(O)CCC3 (centres undefined)	?	?	-	?	?	2.82µM
CCc1ccccc1NC(=O)C(=O)NCC(c1cccnc1)N1CCc2ccccc21 (centres undefined)	-	-	-	0	-	-
COC(=O)c1ccc(C(=O)OC)c(NC(=O)COC(=O)C23CC4CC(CC(O)(C4)C2)C3)c1	0	0	-	0	?	0
